Here are results for eleven compounds from ChEMBL document CHEMBL3988442, “University of Dundee, Small-Polar-MMV Screening Library” (2021).

Molecules are shown by their SMILES. For some of these results: Results with a measured potency or affinity are listed apart.

What all share (set-up): scale not given: direction of the effect not stated beside the values
Assay [1] deals with Protein translocase subunit SecA (Escherichia coli (strain K12)) (UniProt P10408). As to the kind of experiment: Assay to Identify E. coli SecA ATPase Inhibitors. The assay is classed as functional. The following applies: 30 µM.
Chain of Protein translocase subunit SecA (Escherichia coli (strain K12)) (P10408 whole entry): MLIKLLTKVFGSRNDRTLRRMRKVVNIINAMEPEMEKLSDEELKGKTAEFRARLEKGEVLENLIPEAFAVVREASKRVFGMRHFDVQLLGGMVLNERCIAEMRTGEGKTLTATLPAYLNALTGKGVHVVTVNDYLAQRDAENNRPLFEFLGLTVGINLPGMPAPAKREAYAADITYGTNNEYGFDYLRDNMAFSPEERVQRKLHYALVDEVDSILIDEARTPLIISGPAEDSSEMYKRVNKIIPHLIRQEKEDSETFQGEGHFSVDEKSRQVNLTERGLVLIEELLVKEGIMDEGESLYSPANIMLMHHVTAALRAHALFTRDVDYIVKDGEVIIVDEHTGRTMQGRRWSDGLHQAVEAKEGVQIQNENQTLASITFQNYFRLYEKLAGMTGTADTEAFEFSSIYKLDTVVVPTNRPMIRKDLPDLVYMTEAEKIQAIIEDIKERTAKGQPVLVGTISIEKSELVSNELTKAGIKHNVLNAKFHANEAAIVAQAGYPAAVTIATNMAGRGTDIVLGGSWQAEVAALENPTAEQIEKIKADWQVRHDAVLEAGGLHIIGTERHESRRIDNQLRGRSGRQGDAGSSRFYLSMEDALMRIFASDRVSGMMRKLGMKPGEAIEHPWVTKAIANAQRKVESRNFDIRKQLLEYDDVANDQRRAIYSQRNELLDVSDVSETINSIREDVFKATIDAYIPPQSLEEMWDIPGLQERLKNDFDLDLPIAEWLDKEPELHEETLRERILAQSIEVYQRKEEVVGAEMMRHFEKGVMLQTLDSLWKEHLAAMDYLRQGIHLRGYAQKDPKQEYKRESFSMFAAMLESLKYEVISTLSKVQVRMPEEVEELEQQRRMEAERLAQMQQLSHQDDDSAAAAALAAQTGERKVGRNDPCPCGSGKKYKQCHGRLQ
The target of assay [2] is T1, Ubiquitin-activating enzyme e1, putative (Leishmania donovani (strain BPK282A1)) (UniProt E9BSI1).
T1 sequence (whole entry): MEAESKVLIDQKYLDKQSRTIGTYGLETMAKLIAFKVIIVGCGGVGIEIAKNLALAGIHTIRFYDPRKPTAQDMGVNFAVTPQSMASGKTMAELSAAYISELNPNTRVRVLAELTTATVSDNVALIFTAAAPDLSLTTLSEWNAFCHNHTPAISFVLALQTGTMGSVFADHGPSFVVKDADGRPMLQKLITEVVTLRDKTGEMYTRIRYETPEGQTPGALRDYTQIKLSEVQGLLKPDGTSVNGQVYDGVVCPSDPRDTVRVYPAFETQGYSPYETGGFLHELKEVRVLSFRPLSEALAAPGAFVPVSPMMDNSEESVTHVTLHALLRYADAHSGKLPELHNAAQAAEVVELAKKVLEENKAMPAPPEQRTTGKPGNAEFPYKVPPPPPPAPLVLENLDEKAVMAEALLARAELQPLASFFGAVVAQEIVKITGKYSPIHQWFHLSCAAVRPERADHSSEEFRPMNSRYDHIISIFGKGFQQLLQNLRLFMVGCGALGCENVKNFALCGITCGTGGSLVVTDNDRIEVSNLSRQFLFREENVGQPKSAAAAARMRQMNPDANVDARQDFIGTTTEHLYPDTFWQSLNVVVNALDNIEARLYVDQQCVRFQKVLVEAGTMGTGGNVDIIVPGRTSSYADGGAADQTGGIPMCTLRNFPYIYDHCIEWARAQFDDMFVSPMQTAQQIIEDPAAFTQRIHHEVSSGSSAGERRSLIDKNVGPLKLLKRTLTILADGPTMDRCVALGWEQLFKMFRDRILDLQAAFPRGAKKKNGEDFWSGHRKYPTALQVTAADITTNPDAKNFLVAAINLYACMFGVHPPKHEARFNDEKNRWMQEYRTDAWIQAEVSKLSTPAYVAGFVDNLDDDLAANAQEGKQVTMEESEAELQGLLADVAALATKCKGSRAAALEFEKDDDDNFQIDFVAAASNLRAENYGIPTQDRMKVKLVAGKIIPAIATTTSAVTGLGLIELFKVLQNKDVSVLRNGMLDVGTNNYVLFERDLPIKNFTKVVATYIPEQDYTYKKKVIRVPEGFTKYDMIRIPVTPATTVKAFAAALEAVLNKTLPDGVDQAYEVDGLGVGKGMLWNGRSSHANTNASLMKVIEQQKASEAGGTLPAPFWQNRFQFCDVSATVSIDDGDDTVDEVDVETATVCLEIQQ
Nature of the assay: Leishmania donovani Ubiquitin Activating Enzyme (LdE1). Conditions: 30 µM. Type of assay: functional.

Assay [3] has as its target AMP-activated protein kinase, AMPK (Homo sapiens) (UniProt P54646+O43741+P54619+Q9UGJ0+Q9Y478+Q13131+Q9UGI9). As to the kind of experiment: AMP-dependent Kinase enzyme assay. An in vitro enzyme assay that detects ADP turnover that is directly proportional to AMPK activity. This uses naive AMPK that is activated during the assay with MK-8722. Type of assay: functional. Conditions: 30 µM.

The target of assay [4] is Sialic acid-binding Ig-like lectin 9 (Homo sapiens) (UniProt Q9Y336). As to the kind of experiment: Hs-Siglec9 ALPHAscreen SOP 20170721. The following applies: 10 µM.
Chain of Sialic acid-binding Ig-like lectin 9 (Homo sapiens) (Q9Y336 whole entry): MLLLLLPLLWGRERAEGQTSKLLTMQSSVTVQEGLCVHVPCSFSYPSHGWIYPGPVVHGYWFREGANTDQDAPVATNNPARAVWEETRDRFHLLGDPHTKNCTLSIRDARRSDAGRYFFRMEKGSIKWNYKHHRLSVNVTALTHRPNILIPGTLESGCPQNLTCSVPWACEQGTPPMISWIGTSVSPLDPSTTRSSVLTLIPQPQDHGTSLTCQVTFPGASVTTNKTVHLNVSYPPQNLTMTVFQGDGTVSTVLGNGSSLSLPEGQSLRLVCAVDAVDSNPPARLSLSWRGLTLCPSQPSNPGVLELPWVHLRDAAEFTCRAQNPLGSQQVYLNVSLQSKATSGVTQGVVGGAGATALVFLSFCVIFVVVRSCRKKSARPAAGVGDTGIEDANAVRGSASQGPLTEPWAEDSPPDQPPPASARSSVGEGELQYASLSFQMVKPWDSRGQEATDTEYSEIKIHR
For the next assay, the system named is Trypanosoma cruzi. Nature of the assay: Trypanosoma cruzi phosphomannomutase and mannose-1-phosphate guanylyltransferase assay. The assay is classed as functional. The following applies: 10 µM.
In assay [5] the target is T2, Arginase-2, mitochondrial (Homo sapiens) (UniProt P78540).
T2 sequence (whole entry): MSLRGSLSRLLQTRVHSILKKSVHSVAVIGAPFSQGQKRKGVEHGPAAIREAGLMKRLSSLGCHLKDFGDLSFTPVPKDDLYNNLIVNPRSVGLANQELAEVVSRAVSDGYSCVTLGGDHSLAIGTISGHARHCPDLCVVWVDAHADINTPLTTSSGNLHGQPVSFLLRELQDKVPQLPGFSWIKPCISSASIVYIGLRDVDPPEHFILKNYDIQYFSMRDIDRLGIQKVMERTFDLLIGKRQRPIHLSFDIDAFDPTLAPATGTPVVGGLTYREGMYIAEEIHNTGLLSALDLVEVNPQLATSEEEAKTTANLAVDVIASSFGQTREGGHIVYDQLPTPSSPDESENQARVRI
As to the kind of experiment: in vitro enzyme assay to detect the production of urea directly proportional to the activity of Arginase II. Further: in the data most compounds retested in dose-response had high values. Type of assay: functional. Conditions: 33.3 µM.

Assay [6] addresses T3, Proteasome subunit beta (Trypanosoma cruzi) (UniProt O96673).
T3 sequence (whole entry): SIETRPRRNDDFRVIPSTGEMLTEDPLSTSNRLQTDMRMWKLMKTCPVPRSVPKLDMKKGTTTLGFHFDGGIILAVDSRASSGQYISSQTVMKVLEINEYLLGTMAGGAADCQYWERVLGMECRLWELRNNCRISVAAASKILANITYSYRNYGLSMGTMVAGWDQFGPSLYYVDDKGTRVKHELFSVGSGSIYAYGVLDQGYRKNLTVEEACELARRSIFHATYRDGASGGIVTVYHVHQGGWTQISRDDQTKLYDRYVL
As to the kind of experiment: Trypanosoma cruzi proteasome chymotrypsin-like activity (TcProtChymo) assay. Further: in the data most compounds retested in dose-response had high values. Conditions: 9.37 µM. Type of assay: functional.

The species named for a further assay is Homo sapiens. As to the kind of experiment: To identify inhibition of the IFN signalling (Jak-Stat) pathway via expression of an eGFP reporter gene under the control of an IFN-stimulated response element (ISRE) containing MxA promoter. Conditions: 30 µM. Type of assay: functional.
Assay [7] has as its target T4, Tyrosyl-tRNA synthetase, putative (Trypanosoma cruzi (strain CL Brener)) (UniProt Q4DSP6).
T4 sequence (whole entry): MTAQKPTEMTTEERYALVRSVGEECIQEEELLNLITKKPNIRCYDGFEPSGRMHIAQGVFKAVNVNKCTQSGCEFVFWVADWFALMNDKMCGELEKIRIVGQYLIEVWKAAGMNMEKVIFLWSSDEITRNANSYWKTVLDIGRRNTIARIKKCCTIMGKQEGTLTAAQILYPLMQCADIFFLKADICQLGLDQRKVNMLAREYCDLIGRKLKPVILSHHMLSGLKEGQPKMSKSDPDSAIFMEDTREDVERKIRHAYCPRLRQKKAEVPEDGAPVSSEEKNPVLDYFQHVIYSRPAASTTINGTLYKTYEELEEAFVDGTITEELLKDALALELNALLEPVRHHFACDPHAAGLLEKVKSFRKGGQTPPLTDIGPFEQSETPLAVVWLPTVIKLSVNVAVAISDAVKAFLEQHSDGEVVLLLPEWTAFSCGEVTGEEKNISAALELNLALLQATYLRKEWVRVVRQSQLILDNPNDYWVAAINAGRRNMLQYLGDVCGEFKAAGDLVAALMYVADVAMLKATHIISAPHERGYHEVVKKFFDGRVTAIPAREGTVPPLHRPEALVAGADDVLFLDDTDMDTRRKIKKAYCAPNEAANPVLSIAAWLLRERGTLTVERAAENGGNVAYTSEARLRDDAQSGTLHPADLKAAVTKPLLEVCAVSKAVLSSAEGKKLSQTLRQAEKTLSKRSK
Nature of the assay: Trypanosoma cruzi tyrosyl tRNA synthetase (TcYRS) _High Tyrosine SOP. Further: in the data most compounds retested in dose-response had high values. The assay is classed as functional. Conditions: 30 µM.

Assay [8] concerns the target T4, Tyrosyl-tRNA synthetase, putative (Trypanosoma cruzi (strain CL Brener)). Nature of the assay: Trypanosoma cruzi tyrosyl tRNA synthetase (TcYRS) SOP. Type of assay: functional. Conditions: 30 µM.
In assay [9] the target is Chromo domain-containing protein 1 (Saccharomyces cerevisiae (strain ATCC 204508 / S288c) (Baker's yeast)) (UniProt P32657). Nature of the assay: ScCHD-1 Enzyme Inhibition Assay. Further: in the data most compounds retested in dose-response had high values. Type of assay: functional. The following applies: 30 µM.
Chain of Chromo domain-containing protein 1 (Saccharomyces cerevisiae (strain ATCC 204508 / S288c) (Baker's yeast)) (P32657 whole entry, the tested form may be a part): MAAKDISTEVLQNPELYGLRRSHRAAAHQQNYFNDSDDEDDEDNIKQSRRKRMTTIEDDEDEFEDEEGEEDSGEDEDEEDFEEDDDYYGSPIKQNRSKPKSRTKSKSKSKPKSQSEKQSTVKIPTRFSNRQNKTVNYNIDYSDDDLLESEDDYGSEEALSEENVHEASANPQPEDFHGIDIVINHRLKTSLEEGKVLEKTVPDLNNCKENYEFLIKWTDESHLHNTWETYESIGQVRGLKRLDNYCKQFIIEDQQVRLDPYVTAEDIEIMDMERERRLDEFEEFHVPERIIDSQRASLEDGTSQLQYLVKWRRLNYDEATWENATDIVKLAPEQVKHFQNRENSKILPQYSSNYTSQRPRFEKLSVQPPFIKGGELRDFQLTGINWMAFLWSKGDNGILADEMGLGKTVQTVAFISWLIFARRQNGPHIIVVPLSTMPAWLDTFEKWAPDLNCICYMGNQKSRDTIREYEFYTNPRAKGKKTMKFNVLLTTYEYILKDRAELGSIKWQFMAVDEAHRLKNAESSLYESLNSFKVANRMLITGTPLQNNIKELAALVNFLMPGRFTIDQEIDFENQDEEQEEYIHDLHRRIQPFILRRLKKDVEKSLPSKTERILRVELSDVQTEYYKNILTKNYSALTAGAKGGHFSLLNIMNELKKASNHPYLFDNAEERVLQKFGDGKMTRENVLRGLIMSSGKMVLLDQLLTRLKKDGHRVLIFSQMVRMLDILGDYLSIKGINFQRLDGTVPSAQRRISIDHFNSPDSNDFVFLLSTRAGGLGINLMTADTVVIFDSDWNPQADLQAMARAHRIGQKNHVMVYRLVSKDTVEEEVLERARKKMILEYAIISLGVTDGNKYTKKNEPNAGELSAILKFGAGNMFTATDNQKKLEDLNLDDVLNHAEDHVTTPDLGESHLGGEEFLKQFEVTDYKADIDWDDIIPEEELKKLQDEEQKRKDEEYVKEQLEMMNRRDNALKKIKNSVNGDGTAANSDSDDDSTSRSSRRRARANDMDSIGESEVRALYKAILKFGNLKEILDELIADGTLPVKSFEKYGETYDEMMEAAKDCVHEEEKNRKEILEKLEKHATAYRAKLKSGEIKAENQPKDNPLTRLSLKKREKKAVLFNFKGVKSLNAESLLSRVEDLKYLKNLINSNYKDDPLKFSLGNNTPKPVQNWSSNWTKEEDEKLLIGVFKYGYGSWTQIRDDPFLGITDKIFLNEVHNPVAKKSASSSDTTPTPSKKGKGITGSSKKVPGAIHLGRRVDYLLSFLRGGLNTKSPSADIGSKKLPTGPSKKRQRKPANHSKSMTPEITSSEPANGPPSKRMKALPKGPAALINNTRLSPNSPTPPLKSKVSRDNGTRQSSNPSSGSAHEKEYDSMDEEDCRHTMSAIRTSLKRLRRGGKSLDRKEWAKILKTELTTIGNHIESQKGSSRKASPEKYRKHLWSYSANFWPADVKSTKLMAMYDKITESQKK

Consider `CCc1nc2n(n1)CC(NCC(=O)Nc1ccc(Cl)cn1)CC2` (stereo unspecified), for which the Percent Effect in [1] is -0.524%; in [2], 10.1%; in assay [3] it was -6.65%; in assay [4], -1.69%; in the assay with Trypanosoma cruzi it was -7.65%; in assay [5], 3.04%. The Percent Effect is 5.82% in assay [6]; 12.9% in the assay filed under Homo sapiens; 0.493% in assay [7]; 3.8% in assay [8]; -7.63% in assay [9].
Turning to `O=C(NCCCO)Nc1cccc(Cl)c1F`, the Percent Effect in assay [1] was -3.09%; in assay [2], 12.5%; in [3], -6.85%; in assay [4] it was 11.1%; with Trypanosoma cruzi, 4.96%; in [5], 11%. Besides, the Percent Effect in assay [6] is 8.25%; in the assay listed under Homo sapiens, -2.91%; in [7] it was 3.16%; in assay [8], 5.13%; in assay [9] it was -4.47%.
In the case of `N#Cc1cccc(CS(=O)(=O)NCC(O)Cc2ccccc2)c1` (stereo unspecified), the Percent Effect was -4.15% in [1]; -2.67% in assay [2]; 0.717% in assay [3]; 0.263% in assay [4]; 0.682% in the assay with Trypanosoma cruzi; -3.12% in [5]. The Percent Effect in assay [6] was found to be 1.4%; in the assay listed under Homo sapiens, 6.52%; in assay [7] it was 0.546%; in assay [8] it was 3.7%; in assay [9] it was 1.24%.
`COC(=O)c1ccc(N2CCN(CCC#N)C(C)C2)cc1` (stereo unspecified): the Percent Effect was -7.22% in assay [1]; 10.5% in [2]; 3.82% in assay [3]; -3.31% in [4]; -8.12% with Trypanosoma cruzi; -0.36% in assay [5]. The Percent Effect in assay [6] turned out to be 4.15%; in the assay listed under Homo sapiens, 5%; in assay [7], 5.42%; in assay [8], 3.7%; in assay [9], 0.577%.
Regarding `CCc1nc(C)c(C(=O)N2C[C@H]3CC[C@@H]2CN(S(=O)(=O)N(C)C)C3)s1`, the Percent Effect in assay [1] is -5.92%; in assay [2], 2.67%; in [3], -0.605%; in assay [4], -2.09%; in the assay with Trypanosoma cruzi, -8.28%; in assay [5], -2.08%. For the same compound, the Percent Effect in assay [6] is 15.9%; in the assay filed under Homo sapiens it was 21.2%; in [7], -0.546%; in [8], 3.7%; in [9], -4.98%.
Take `Cc1ccc(C2C3=C(COC3=O)Nc3[nH]nc(C)c32)cc1C` (stereo unspecified): the Percent Effect in [1] is -2.97%; in assay [2], 9.33%; in [3] it was 12.5%; in assay [4] it was -3.88%; in the assay with Trypanosoma cruzi, -4.71%; in [5], -4.75%. Also, the Percent Effect is 10.7% in [6]; 30.1% in the assay listed under Homo sapiens; -22.2% in assay [7]; -23.1% in [8]; -11.7% in [9].
For `Cc1cc(N2CCC(c3nnc(CN(C)C)n3C3CC3)CC2)ccn1`, the Percent Effect in assay [1] was -5.32%; in [2], -1.39%; in [3] it was 34.9%; in [4], -1.61%; in the assay with Trypanosoma cruzi, -4.37%; in assay [5], -0.883%. For the same compound, the Percent Effect is 16.1% in assay [6]; -6.01% in the assay listed under Homo sapiens; 1.05% in assay [7]; -5.13% in assay [8]; -4.13% in [9].
As to `CCc1nc(C)c([C@H]2CN(C)C[C@@H]2C(=O)NCCc2cnccn2)[nH]1`, the Percent Effect was -4.56% in assay [1]; 8.11% in assay [2]; 3.09% in assay [3]; 6.61% in assay [4]; 1.54% with Trypanosoma cruzi; 2.86% in [5]. The Percent Effect in assay [6] was 6.72%; in the assay filed under Homo sapiens, 3.41%; in assay [7] it was 10.1%; in [8] it was 17.1%; in assay [9], -3.65%.
Turning to `CC(=O)NCc1ccc(C(=O)N2CCCCC2Cn2cccn2)o1` (stereo unspecified), the Percent Effect in [1] was -1.39%; in assay [2] it was 27%; in [3], -1.91%; in assay [4] it was -5%; in the assay with Trypanosoma cruzi, 4.18%; in assay [5], -5.36%. Further, the Percent Effect in [6] was 14.4%; in the assay filed under Homo sapiens, 17.1%; in assay [7] it was 1.98%; in [8], 18.3%; in assay [9] it was -6.26%.
As for `COc1ncc(-c2nccn2CCN(C)C)cn1`, the Percent Effect was -3.87% in [1]; -2.7% in assay [2]; -2.61% in [3]; 1.15% in [4]; -0.965% in the assay with Trypanosoma cruzi; -3.81% in assay [5]. In addition, the Percent Effect in [6] is 20.9%; in the assay filed under Homo sapiens it was 2.02%; in [7], -2.65%; in assay [8], 2.44%; in assay [9], -3.6%.
Take `CCOc1cc(/C=C/c2ncc(C(=O)O)s2)cc(Cl)c1OC`: the Percent Effect was -1.71% in assay [1]; 8.86% in assay [2]; 6.6% in [3]; 1.04% in [4]; -7.28% in the assay on Trypanosoma cruzi; -4.52% in [5]. Further, the Percent Effect in assay [6] was 12.3%; in the assay filed under Homo sapiens, 10.1%; in [7] it was 0%; in [8], 7.59%; in assay [9] it was -21.1%.
